Experimental data from PubChem BioAssay (NCI).
Several values for one entry are separate records, joined by “and”; a condition that tells them apart may be missing. Identical values can stand only once. Compounds without any hit were thinned out: in the full panel of roughly 79,000, 15% have a hit. Unmarked numbers belong to inactive results. Activity calls are given as the source filed them. No stated cut-off is given here; in the data, active means growth inhibition above about 70%; inactive means the rest.

assay: NCI Yeast Anticancer Drug Screen. Data for the bub3 strain (AID 167); conditions: S. cerevisiae bub3 mutant strain, at 50.0 µM (retest, dose inferred, filed as 5.0), stronger effect = higher value
Summary of the method: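 Mutant yeast screening strain plus compound; vehicle-treated cultures serve as the 0% inhibition reference.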

Row | Compound | growth inhibition
1 | O=C1C(CN2CCCCC2)CCCC1CN1CCCCC1 (stereo unspecified) | 20%
2 | NC(=O)c1cc(Br)cc(Br)c1O | 77% (active)
3 | CN(C)c1ccc(/C=C/c2ccc3ccccc3[n+]2C)cc1 | 99% (active)
4 | C1=C(CN2CCCCC2)COc2ccccc21 | 44%
5 | O=C1Nc2ccccc2C1(O)C/C(=N/O)c1ccc2ccccc2c1 (stereo unspecified) | 77% (active)
6 | CC(C)(S)C(N)C(=O)O (stereo unspecified) | -13%
7 | COC(=O)[C@@H](NS(=O)(=O)CC12CCC(CC1)C2(C)C)C(C)(C)C | 54%
8 | CN(CCN1C(=O)c2cccc3cccc(c23)C1=O)CCN1C(=O)c2cccc3cccc(c23)C1=O | 95% (active)
9 | CN(C)CCCN=c1c2ccccc2n(O)c2cccc([N+](=O)[O-])c12 | -10%
10 | O=C(/C=C/c1ccc(Cl)cc1)NC1C=Nc2ccc([N+](=O)[O-])cc2NC1=O (stereo unspecified) | 92% (active)
11 | O=C(CC(=O)CC(O)(c1ccccc1)c1ccccc1)CC(=O)c1ccccc1 | 96% (active)
12 | O=C(c1ccc(Cl)cc1)C(O)c1ccc(Cl)cc1 (stereo unspecified) | 20% and 45%
13 | COc1ccc2c(c1)C(Cc1ccc(Oc3ccc(CC4c5cc(OC)ccc5CC[N+]4(C)C)cc3)cc1)[N+](C)(C)CC2 (stereo unspecified) | 82% (active)
14 | O=C(NO)c1cccnc1 | -2%
15 | Oc1c(Cl)c(Cl)c(Cl)c2ccccc12 | 93% (active)
16 | CSC1SCC2C(=O)N(C)C(C(C)C)C(=O)OCC(NC(=O)c3cnc4ccccc4n3)C(=O)NC(C)C(=O)N(C)C1C(=O)N(C)C(C(C)C)C(=O)OCC(NC(=O)c1cnc3ccccc3n1)C(=O)NC(C)C(=O)N2C (stereo unspecified) | 98% (active) and 97% (active)
